SMILES strings stand for the structures. Records with an inconclusive call do not appear. Calls of active or inactive are those of the source. The calls were made as follows: active = hit-call score of the fitted dose curve at least 0.9, where 1 is the maximum; inconclusive = response in the unintended direction; inactive = score below 0.9.

Sequence of human Insulin Receptor (InsR), INSR (gene 3643) (P06213 whole entry, looked up): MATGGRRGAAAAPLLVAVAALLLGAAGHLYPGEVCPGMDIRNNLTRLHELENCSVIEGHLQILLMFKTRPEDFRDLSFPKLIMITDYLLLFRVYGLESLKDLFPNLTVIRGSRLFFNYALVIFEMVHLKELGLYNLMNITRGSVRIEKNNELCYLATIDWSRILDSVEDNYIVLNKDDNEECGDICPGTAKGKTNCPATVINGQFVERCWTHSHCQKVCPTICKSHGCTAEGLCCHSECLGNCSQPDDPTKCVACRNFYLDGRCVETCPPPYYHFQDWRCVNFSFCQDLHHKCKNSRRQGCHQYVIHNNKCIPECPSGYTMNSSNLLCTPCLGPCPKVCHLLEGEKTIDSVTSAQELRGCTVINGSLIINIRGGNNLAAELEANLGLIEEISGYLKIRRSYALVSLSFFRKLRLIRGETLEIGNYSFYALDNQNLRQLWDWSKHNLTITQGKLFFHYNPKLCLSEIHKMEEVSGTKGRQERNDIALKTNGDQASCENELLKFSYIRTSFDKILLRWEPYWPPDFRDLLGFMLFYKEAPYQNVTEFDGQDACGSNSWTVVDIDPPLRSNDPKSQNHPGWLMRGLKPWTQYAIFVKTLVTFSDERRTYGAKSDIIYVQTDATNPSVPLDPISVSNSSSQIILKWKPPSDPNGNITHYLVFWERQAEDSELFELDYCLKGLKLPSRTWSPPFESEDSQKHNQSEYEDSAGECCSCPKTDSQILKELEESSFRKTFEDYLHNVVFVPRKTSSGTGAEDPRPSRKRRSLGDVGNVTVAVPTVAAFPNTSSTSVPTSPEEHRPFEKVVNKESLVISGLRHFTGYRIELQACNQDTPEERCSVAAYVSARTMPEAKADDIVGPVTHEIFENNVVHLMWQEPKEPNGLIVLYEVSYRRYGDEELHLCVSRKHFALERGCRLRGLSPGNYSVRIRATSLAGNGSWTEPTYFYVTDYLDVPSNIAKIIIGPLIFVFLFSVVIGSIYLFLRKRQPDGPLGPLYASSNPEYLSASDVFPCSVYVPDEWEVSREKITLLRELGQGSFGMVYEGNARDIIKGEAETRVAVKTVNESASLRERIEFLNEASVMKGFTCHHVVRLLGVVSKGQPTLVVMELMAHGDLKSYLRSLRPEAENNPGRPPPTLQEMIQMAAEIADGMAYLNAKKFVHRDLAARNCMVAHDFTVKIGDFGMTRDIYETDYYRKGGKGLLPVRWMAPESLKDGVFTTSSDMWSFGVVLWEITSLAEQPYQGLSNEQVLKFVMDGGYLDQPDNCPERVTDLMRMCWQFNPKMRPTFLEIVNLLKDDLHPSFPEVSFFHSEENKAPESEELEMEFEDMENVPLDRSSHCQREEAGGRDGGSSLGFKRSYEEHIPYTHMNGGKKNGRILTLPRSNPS

This assay has as its target human Insulin Receptor (InsR), INSR (gene 3643) (UniProt P06213). Put plainly: NVS_ENZ_hInsR: NovaScreen (NVS) Enzymatic Assay for human Insulin Receptor (InsR) (AID 2283168). In a few lines:
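Fluorescent substrate phosphorylation by recombinant kinase, product resolved by electrophoretic mobility shift, read 1 h after dosing. Screened in duplicate at 25 uM; hits (e.g., 30% inhibition) run in concentration-response to 50 uM; DMSO as baseline.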
Turning to `O=C(O)CCCCC(=O)O`, the outcome was inactive.
As for `CC(=O)OCCOCCOCCOC(C)=O`, the entry is “inactive”; as for `CCc1c(C(=O)NN2CCCCC2)nn(-c2ccc(Cl)cc2Cl)c1-c1ccc(Br)cc1`, “inactive”; as for `COc1cc(C=O)ccc1O`, “inactive”.

For the origin of these results see PubChem BioAssay (EPA / NIEHS).
